CYP2C19 activ = activators of human cytochrome P450 2C19 | P33261 | recombinant CYP2C19, luciferin-H EGE luminescence; stronger effect = higher value; 0 = fully inhibited enzyme, 1 = untreated enzyme | activation factor at 5 µM | 96,000 tested, under 10 active | AID 1025;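 active = activation factor of at least 2 at 5 µM in the primary screen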;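 also: 0 = wells with 2.5 mM tranylcypromine and 1 = vehicle-only wells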
PLAP activator = human PLAP activation. purified PLAP enzyme, luminescent substrate read-out; stronger effect = higher value. 96,000 tested, 1.2% active. activation fold at 20 µM. AID 696. P05187; in the data active = activation fold above about 2
CYP2C9 activ = increases human cytochrome P450 2C9 activity. activation factor at 5 µM. recombinant CYP2C9, luciferin-H conversion, luminescence; stronger effect = higher value; factor 1 = untreated enzyme, 0 = blocked. 96,000 tested, 1.4% active. P11712. AID 1024;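 active = activation factor of 2 or more for CYP2C9 at a 5 µM dose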;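 also: 0 = sulfaphenazole-blocked wells and 1 = vehicle-only wells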
Target sequence (P11712 whole entry, looked up): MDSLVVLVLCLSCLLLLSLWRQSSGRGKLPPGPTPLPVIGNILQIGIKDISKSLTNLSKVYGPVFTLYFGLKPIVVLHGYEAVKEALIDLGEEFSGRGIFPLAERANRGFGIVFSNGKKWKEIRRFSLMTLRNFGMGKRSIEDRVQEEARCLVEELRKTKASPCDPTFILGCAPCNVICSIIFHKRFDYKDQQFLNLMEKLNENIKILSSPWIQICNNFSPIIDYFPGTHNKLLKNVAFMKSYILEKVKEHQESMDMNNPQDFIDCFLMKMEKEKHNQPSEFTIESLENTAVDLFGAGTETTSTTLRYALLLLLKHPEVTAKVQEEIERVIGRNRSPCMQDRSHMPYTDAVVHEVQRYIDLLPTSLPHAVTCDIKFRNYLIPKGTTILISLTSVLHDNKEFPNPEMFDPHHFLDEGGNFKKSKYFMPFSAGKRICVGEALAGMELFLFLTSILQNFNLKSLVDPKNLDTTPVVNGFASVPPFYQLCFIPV
CYP2C19 inhib = human CYP2C19 inhibition; P33261; CYP2C19 Supersomes, luciferin-H EGE luminescence, 30 min; AID 778; inhibition, % at 5 µM; 96,000 tested, 21% active;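 active = CYP2C19 inhibition above a set limit at 5 µM in the primary screen, cut at about 50% in these data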;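 also: plate controls were negative control wells for no effect and 2.5 mM tranylcypromine positive control for full effect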
CYP2C9 inhib = inhibitors of human CYP2C9 | CYP2C9 Supersomes, luciferin-H conversion, luminescence | inhibition, % at 5 µM | 96,000 tested, 20% active;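 active = blocking of liver enzyme CYP2C9 beyond about 50% at 5 µM, limit read from the data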
* = called active by the depositor; · = not tested or not shown. Rows were chosen to be rich in hits. Some 31% of all compounds tested hit in one or more screens of this group.

SMILES	CYP2C19 activ	PLAP activator	CYP2C9 activ	CYP2C19 inhib	CYP2C9 inhib
CCc1nc2c3cnn(-c4cc(Cl)ccc4C)c3ncn2n1	0.1	1.2	0.9	85*	7
CC(C)(Oc1ccc(Cl)cc1)C(=O)OCn1nnc2ccccc2c1=O	1	1.4	0.5	4	51*
COCCn1c(CCC(=O)O)nc2c1c(=O)[nH]c(=O)n2CC(C)C	1.1	1	1.6	-5	-60
CCCCN1C2=NCCCN2c2cc(C)c(C)cc21	1.1	0.8	1	-8	2
CN1CCCN(C2C3CC4CC(C3)CC2C4)CC1 (stereo not drawn)	1	0.9	0.9	1	9
CC1=C(C)CC2C(=O)N(Cc3ccccc3)C(=O)C2C1 (stereo not drawn)	0.7	0.8	0.8	30	18
O=C1CSC(c2ccc3c(c2)OCO3)N1c1ccc(Oc2ccccc2)cc1 (stereo not drawn)	0.7	1	0.4	31	60*
CC(CCc1ccccc1)NC(=O)CSc1nccc(=O)[nH]1 (stereo not drawn)	1.2	1	0.8	-16	20
CCOC(=O)COC(=O)c1ccc(O)cc1	0.9	0.9	1.5	7	-47
N#Cc1ccccc1NC(=O)CSc1nnc(-c2ccccc2)n1-c1ccccc1	0.6	1.1	0.2	36	78*
CCOc1ccc(N(C(C)C(=O)NC2CCCCCC2)S(C)(=O)=O)cc1 (stereo not drawn)	0.8	1	0.7	18	27
Cc1nnc(C)n1/N=C/c1ccc(O)cc1	1	0.9	0.9	-2	10
O=S(=O)(NCCOc1ccc(F)cc1)c1ccc2c(c1)OCCO2	0.1	0.8	2.4*	91*	-144
CC(=O)c1c(C)[nH]c(C(=O)N2CCN(C(=O)c3ccco3)CC2)c1C	1.1	1.1	1.1	-12	-9
COc1cccc(NC(=O)Cc2nnc(SCC(=O)NC(C)c3ccccc3)n2C)c1 (stereo not drawn)	1	0.8	1	2	2
Cc1ccc2c(c1)CC1(CN2C)C(=O)OC(C)(C)OC1=O	0.9	0.8	1.2	9	-21
COc1ccccc1CN1CCSCC1	0.8	0.9	0.9	18	6
O=C(Nc1ccccc1C(=O)OCC(=O)N1CCc2ccccc2C1)c1ccco1	0.3	1.2	0.1	65*	87*
C=CCn1c(SCc2ccc(C#N)cc2)nnc1-c1cccc(OC)c1	0.1	1.6	0.4	91*	64*
C/C(NC1CCCC1)=C(/C#N)C(N)=O	1.1	1	1.2	-6	-15
Cc1noc(N)c1C(=O)Nc1ccc(F)cc1	1	1.1	0.8	2	17
Cc1ccc2[nH]c(=O)c(CN(CCCO)S(=O)(=O)c3c(C)ccc4nsnc34)cc2c1	1	1.3	0.3	3	65*
CCOC(=O)C1CCCN(S(=O)(=O)c2ccccc2)C1 (stereo not drawn)	0.7	1	0.9	33	5
COc1ccc(C2=NC(C(F)(F)F)(C(F)(F)F)c3c(n(C)c(=O)n(C)c3=O)N2)cc1	1.1	1.3	0.8	-14	20
COc1cccc(CNC(=O)C2CCN(S(=O)(=O)N3CCCC3)CC2)c1	1	0.9	0.8	5	16
SMILES	CYP2C19 activ	PLAP activator	CYP2C9 activ	CYP2C19 inhib	CYP2C9 inhib
COc1ccc(C2NC(=O)NC(c3ccccc3)=C2c2nc3ccccc3s2)cc1 (stereo not drawn)	0.7	1	0.6	26	36
O=C(CSC1=NS(=O)(=O)c2ccccc21)Nc1ccccc1	0.5	1.2	0.7	53*	32
Nc1cc(-c2ccc(Cl)cc2)nn1S(=O)(=O)c1ccccc1	0.4	1	0.2	64*	83*
Cc1ccc(C(=O)Cn2nnc3ccccc32)cc1C	0.9	0.7	0.9	12	13
CCn1nc(C(=O)OCC(=O)NCCN2C(=O)CSC2=O)c2ccccc2c1=O	1.1	1	1.1	-8	-9
c1ccc2c(c1)oc1c(NCCCN3CCOCC3)ncnc12	0.8	1	0.7	23	30
COC(=O)c1ccc(-c2nc(O)c3cnccn23)cc1	0.5	0.8	0.5	51*	49
COc1cccc(C2CC(c3ccccc3Cl)n3nnnc3N2)c1 (stereo not drawn)	0	1.1	0.1	100*	89*
Cc1ccc(NC(=O)N(Cc2cccnc2)Cc2ccco2)cc1C	0	0.9	0.2	96*	78*
COC(=O)CCSCC(=O)Nc1nnc(C)s1	1.2	1.1	1.1	-18	-14
CCOCC(=O)Nc1c(C(=O)Nc2ccc(OC)cc2OC)oc2ccccc12	0.8	1.2	0.3	22	71*
Cc1ccc(C)c(NC(=S)NCc2ccc3c(c2)OCO3)c1	0.4	1	0.9	56*	7
COc1ccc[nH]c1=O	0.2	1	0.7	81*	33
O=S(=O)(NCCc1ccncc1)c1cc(Br)ccc1F	0.1	0.8	0.5	89*	51*
CCc1nc(SCc2cc(Cl)ccc2OC)n[nH]1	0.1	2.2*	0.5	94*	52*
COc1cccc(C2C(C(=O)Nc3ccc(C)cc3C)=C(C)Nc3ncnn32)c1OC (stereo not drawn)	0.9	1.2	0.9	11	5
Cn1c(=NC(=O)CN2C(=O)C3CC=CCC3C2=O)sc2ccccc21 (stereo not drawn)	0.7	1.3	0.7	34	34
O=C(Nc1cccc2c1CCCC2)C1CCCN(S(=O)(=O)c2cccc3nonc23)C1 (stereo not drawn)	0.9	0.8	0.8	8	16
CC(NC(=O)c1ccccc1Cl)C(=O)O (stereo not drawn)	1.1	1.2	0.9	-8	12
COC(=O)Nc1ccc(S(=O)(=O)N2CCCc3ccccc32)cc1	1.1	0.9	0.5	-6	46
CCc1nnc(NC(=O)CCC(=O)N2CCN(c3ccccn3)CC2)s1	1	1	1.1	0	-9
COc1ccc(NC(=O)CN(Cc2ccccc2)S(C)(=O)=O)c(OC)c1	0.7	0.9	0.7	28	29
C=CCSc1nnc(-c2cc(Br)ccc2N)c(=O)[nH]1	0.7	1.1	0.3	32	72*
COc1ccc(C)cc1NC(=O)CC(O)(C(F)(F)F)C(F)(F)F	0.4	0.9	0.9	62*	14
Cc1ccc2nc3c(cc2c1)c(NC(=O)c1ccccn1)nn3CC(C)C	1	2.3*	0.7	1	31
CC(C)Cn1c(SC(C)C(=O)Nc2ccc3c(c2)OCCO3)nc2ccccc2c1=O (stereo not drawn)	0.2	1.6	0.1	83*	93*
CCN(C(=O)c1cc2cc(OC)ccc2oc1=O)c1cccc(C)c1	0.4	1.1	0.5	56*	51*
O=C(Cn1c(C(F)(F)F)nc2ccccc21)c1ccc(Br)cc1	1.1	1	1	-11	-3
